In ChEMBL document CHEMBL1961873, “Compounds: GSK PKIS; Assays: Nanosyn kinase panel” (2012) one finds inhibition data, which are given here for three compounds.

Molecules are shown by their SMILES.

The target in assay [1] is T1, Serine/threonine-protein kinase D2 (Homo sapiens) (UniProt Q9BZL6).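 Also: mean value of PRKD2 inhibition, from the GSK PKIS screening panel.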
T1 sequence (whole entry): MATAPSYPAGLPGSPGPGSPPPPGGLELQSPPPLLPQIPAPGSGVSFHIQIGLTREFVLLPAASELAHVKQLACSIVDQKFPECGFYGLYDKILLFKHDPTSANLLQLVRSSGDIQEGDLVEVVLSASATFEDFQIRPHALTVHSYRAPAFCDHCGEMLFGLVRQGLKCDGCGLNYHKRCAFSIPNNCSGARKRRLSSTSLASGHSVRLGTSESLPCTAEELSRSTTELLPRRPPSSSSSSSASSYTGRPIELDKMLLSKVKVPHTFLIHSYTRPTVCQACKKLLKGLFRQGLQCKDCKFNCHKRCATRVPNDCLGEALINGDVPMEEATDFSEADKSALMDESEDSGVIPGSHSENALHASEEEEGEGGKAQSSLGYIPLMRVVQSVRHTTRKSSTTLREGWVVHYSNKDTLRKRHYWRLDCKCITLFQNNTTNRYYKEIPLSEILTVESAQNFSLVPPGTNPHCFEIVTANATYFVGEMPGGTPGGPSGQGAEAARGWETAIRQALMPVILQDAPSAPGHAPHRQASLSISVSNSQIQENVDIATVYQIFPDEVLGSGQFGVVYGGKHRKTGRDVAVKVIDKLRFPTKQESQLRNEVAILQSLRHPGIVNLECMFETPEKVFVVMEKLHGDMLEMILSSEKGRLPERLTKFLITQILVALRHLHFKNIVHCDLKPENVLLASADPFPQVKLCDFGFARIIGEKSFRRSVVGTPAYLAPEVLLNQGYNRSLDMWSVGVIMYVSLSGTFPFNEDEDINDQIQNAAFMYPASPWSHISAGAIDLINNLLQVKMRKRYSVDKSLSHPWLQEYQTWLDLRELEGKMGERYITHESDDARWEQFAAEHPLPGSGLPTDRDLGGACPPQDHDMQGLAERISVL
The conditions noted are these: at 1 µM.

Assay [2] deals with T2, Serine/threonine-protein kinase D3 (Homo sapiens) (UniProt O94806).
T2 sequence (whole entry): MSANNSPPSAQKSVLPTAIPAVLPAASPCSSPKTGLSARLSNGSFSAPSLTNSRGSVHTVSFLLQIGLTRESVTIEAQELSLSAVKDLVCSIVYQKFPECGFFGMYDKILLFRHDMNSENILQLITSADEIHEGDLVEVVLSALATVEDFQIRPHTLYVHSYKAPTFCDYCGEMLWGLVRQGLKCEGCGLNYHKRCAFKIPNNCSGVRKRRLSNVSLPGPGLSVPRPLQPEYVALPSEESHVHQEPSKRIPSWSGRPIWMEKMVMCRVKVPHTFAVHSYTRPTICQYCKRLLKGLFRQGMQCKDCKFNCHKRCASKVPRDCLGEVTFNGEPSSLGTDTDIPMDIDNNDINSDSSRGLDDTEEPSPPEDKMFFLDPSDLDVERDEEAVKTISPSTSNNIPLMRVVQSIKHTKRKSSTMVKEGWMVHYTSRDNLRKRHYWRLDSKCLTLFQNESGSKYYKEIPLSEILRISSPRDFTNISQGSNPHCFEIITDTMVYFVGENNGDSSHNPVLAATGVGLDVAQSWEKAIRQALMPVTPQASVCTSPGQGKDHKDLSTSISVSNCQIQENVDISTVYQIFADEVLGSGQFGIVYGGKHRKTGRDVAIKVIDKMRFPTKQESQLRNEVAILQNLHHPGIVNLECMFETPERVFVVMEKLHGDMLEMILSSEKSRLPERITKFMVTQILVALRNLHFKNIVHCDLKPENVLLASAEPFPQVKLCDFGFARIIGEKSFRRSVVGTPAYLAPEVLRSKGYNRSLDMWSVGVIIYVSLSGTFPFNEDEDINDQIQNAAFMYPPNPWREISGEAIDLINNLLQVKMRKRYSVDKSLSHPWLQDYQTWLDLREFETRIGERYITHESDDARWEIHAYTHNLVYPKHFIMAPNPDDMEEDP
As to conditions: at 0.1 µM.

The target of assay [3] is T2, Serine/threonine-protein kinase D3 (Homo sapiens). As to conditions: at 1 µM.
The target in assay [4] is T3, cGMP-dependent protein kinase 1 (Homo sapiens) (UniProt Q13976).
T3 sequence (whole entry): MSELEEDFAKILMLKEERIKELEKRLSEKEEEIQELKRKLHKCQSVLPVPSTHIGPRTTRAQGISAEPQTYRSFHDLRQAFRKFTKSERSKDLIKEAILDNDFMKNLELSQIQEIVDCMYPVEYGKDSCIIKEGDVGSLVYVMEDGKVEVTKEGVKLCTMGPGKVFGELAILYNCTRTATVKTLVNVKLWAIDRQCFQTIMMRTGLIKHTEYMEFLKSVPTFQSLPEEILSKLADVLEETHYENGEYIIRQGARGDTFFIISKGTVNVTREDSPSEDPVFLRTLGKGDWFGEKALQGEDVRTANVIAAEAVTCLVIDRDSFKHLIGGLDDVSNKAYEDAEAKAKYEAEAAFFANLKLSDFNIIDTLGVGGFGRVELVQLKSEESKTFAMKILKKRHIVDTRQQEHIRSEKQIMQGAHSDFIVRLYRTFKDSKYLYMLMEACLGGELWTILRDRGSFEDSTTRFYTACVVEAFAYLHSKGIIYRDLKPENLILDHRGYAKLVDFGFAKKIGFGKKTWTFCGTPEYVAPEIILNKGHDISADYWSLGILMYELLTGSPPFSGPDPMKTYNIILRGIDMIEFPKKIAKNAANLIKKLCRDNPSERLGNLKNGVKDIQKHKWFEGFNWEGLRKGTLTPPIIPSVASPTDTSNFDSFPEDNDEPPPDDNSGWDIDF
As to conditions: at 0.1 µM.

Assay [5] concerns the target T3, cGMP-dependent protein kinase 1 (Homo sapiens). As to conditions: at 1 µM.
Assay [6] addresses T4, cGMP-dependent protein kinase 2 (Homo sapiens) (UniProt Q13237).
T4 sequence (whole entry): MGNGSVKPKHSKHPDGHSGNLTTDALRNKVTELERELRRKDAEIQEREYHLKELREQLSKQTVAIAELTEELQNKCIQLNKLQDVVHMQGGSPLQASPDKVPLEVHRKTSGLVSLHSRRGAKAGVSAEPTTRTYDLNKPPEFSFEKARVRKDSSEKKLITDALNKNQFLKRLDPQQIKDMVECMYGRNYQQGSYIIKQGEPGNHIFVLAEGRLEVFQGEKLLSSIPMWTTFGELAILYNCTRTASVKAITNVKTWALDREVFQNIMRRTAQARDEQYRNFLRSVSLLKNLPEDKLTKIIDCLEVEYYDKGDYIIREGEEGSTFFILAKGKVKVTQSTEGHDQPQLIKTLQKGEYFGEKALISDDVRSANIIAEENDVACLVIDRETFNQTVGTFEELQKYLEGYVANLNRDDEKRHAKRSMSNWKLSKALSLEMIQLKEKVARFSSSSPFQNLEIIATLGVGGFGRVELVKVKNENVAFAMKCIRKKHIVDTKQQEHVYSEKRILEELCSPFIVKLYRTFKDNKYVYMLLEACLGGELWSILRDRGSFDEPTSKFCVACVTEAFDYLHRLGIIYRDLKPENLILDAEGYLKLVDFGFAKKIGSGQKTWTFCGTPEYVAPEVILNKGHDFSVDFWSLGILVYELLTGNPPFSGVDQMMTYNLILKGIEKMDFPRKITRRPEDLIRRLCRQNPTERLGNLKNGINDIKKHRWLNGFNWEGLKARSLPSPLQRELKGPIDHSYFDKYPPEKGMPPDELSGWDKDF
As to conditions: at 0.1 µM.

Assay [7] concerns the target T4, cGMP-dependent protein kinase 2 (Homo sapiens). As to conditions: at 1 µM.
For assay [8], the target named is T5, cAMP-dependent protein kinase catalytic subunit PRKX (Homo sapiens) (UniProt P51817).
T5 sequence (whole entry): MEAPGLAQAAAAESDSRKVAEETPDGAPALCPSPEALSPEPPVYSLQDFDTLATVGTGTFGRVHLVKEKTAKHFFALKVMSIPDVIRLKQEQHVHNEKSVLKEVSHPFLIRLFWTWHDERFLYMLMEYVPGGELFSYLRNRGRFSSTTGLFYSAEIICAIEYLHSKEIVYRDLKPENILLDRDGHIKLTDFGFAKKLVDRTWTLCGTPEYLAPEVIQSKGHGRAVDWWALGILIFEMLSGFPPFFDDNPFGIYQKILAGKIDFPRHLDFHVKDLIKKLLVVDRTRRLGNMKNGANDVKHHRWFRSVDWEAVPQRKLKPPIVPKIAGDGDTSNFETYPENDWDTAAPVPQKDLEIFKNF
As to conditions: at 0.1 µM.

In assay [9] the target is T5, cAMP-dependent protein kinase catalytic subunit PRKX (Homo sapiens). As to conditions: at 1 µM.
The target in assay [10] is Rho-associated protein kinase 1 (Homo sapiens) (UniProt Q13464). The conditions noted are these: at 0.1 µM.
Assay [11] has the same target. As to conditions: at 1 µM.
Assay [12] has as its target Rho-associated protein kinase 2 (Homo sapiens) (UniProt O75116). The conditions noted are these: at 0.1 µM.
Assay [13] shares this target. The conditions noted are these: at 1 µM.
Assay [14] concerns the target Ribosomal protein S6 kinase alpha-1 (Homo sapiens) (UniProt Q15418). The conditions noted are these: at 0.1 µM.
For assay [15] the target is unchanged. As to conditions: at 1 µM.
In assay [16] the target is Ribosomal protein S6 kinase alpha-3 (Homo sapiens) (UniProt P51812). As to conditions: at 0.1 µM.
Chain of Ribosomal protein S6 kinase alpha-3 (Homo sapiens) (P51812 whole entry): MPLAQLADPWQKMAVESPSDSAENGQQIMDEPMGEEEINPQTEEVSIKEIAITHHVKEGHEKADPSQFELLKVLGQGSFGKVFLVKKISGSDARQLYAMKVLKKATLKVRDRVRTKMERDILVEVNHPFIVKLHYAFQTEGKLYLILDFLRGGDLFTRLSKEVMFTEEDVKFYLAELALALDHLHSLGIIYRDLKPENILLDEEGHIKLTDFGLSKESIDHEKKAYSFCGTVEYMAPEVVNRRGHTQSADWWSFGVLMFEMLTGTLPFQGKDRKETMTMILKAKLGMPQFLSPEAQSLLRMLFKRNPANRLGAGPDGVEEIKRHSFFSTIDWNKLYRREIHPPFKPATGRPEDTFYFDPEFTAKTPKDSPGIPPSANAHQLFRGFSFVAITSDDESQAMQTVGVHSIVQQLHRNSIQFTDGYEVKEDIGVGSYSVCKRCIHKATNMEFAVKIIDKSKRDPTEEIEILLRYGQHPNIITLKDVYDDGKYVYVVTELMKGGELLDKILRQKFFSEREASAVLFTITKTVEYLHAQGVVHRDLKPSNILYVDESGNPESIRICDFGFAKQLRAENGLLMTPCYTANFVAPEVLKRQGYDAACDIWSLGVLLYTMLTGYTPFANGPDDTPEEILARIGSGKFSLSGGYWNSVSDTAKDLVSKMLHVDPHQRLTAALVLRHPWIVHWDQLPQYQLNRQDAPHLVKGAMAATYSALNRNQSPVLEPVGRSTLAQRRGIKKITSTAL
Assay [17] shares this target. As to conditions: at 1 µM.
The target of assay [18] is Ribosomal protein S6 kinase alpha-2 (Homo sapiens) (UniProt Q15349). As to conditions: at 0.1 µM.
Chain of Ribosomal protein S6 kinase alpha-2 (Homo sapiens) (Q15349 whole entry): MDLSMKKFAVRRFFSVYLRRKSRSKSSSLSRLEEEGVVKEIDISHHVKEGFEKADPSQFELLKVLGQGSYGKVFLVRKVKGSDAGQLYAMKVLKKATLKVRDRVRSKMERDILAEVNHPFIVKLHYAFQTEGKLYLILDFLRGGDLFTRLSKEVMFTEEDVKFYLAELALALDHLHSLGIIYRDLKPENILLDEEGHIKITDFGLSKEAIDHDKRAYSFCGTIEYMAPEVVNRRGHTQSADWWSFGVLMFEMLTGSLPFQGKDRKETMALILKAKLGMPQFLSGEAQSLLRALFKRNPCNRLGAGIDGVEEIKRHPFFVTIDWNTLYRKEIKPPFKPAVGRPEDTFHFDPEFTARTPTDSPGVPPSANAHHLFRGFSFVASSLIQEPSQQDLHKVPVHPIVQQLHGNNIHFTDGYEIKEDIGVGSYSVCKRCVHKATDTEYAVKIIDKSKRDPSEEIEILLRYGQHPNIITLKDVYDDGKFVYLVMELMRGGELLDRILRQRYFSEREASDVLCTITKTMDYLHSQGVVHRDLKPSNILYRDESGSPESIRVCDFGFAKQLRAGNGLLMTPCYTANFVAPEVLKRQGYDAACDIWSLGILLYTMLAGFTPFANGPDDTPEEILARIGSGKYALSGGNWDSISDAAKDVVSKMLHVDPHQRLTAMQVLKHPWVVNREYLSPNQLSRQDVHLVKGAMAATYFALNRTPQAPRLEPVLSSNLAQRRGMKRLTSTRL
Assay [19] has the same target. As to conditions: at 1 µM.
For assay [20], the target named is Ribosomal protein S6 kinase alpha-6 (Homo sapiens) (UniProt Q9UK32). The conditions noted are these: at 0.1 µM.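 Also: reported value is the mean inhibition of RSK4, from the GSK PKIS kinase inhibitor screen.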
Chain of Ribosomal protein S6 kinase alpha-6 (Homo sapiens) (Q9UK32 whole entry): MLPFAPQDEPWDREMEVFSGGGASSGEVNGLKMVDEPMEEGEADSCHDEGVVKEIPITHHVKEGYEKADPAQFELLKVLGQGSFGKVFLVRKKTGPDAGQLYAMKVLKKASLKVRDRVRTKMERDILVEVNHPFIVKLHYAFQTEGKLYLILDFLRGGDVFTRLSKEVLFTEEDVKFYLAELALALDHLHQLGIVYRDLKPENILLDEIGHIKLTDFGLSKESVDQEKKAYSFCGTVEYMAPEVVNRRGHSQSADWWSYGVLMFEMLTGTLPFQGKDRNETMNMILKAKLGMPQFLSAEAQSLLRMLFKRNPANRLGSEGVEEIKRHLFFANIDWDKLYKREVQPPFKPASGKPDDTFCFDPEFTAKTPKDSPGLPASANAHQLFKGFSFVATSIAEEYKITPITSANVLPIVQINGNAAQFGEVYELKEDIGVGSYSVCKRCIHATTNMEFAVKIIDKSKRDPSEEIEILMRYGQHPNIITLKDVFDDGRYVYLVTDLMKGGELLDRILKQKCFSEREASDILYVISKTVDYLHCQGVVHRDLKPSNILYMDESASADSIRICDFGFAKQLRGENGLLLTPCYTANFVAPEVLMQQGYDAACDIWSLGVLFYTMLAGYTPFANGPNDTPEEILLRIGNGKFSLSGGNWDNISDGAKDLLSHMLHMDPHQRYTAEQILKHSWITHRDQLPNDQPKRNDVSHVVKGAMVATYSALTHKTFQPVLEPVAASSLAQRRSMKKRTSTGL

Chain of Ribosomal protein S6 kinase alpha-1 (Homo sapiens) (Q15418 whole entry): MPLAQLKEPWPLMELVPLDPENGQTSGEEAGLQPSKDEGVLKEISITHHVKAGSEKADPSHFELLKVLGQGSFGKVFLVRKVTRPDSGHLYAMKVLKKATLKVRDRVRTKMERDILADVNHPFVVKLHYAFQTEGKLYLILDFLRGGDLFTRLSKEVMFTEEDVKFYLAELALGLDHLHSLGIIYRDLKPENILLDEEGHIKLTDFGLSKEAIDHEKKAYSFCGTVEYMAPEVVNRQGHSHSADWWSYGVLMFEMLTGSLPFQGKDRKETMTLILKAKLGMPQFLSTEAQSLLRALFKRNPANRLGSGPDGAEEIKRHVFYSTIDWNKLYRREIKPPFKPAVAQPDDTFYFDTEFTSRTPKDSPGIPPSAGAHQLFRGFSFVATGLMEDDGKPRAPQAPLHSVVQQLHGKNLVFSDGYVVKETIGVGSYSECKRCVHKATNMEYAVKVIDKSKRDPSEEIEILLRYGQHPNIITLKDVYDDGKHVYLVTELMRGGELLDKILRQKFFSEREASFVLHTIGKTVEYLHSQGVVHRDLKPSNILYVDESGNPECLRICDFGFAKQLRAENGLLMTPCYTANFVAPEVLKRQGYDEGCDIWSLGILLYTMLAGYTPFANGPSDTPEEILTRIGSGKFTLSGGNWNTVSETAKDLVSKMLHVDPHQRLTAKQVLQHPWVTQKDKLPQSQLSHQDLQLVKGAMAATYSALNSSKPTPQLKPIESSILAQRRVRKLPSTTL
Chain of Rho-associated protein kinase 2 (Homo sapiens) (O75116 whole entry, looked up): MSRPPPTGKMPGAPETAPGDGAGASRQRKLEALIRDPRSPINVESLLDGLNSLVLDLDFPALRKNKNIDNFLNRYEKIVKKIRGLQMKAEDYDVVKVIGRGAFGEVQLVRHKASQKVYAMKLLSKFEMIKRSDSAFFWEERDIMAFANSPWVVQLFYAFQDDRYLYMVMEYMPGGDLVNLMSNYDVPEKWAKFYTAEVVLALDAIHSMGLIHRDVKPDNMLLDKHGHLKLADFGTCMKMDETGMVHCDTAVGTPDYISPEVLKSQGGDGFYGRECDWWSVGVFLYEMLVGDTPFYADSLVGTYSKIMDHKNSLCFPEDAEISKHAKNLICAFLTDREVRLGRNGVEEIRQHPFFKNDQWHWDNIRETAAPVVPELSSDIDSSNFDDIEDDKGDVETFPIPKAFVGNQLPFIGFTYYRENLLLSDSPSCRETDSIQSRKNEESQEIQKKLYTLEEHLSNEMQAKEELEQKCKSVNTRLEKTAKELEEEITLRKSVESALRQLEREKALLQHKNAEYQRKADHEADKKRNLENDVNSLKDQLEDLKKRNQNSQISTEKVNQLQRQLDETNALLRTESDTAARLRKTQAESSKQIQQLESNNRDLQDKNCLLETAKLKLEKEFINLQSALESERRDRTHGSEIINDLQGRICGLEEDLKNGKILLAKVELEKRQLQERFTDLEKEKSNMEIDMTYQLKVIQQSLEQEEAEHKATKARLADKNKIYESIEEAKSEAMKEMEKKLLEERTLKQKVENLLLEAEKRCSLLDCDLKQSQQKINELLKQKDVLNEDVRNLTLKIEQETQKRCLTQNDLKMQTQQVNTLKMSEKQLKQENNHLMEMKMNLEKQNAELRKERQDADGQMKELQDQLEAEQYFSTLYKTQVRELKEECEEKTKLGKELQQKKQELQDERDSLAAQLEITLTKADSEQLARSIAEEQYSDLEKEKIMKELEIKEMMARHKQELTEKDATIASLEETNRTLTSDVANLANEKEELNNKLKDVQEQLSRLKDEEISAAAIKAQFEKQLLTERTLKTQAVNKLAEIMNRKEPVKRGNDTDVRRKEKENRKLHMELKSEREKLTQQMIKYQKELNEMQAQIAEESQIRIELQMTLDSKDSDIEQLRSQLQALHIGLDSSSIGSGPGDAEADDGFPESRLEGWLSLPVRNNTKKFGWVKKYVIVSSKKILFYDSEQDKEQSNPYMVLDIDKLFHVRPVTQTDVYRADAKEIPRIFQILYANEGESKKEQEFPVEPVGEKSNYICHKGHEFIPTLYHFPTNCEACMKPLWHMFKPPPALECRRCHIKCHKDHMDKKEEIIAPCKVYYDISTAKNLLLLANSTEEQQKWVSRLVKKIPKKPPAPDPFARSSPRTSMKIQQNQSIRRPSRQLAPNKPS

As a reminder, the inhibition is the relative decrease from the control value, in per cent. `COc1cc(C=NNc2ncnc3c2cnn3-c2ccccc2)ccc1O`: the inhibition came out at 2.86% in [1]; 2.52% in assay [2]; 3% in assay [3]; 1.67% in [4]; 1.52% in assay [5]; 2.05% in assay [6]. Moreover, the inhibition in assay [7] was 4.06%; in [8] it was 1.55%; in [9], 1.36%; in assay [10], 0.41%; in assay [11], 3.41%; in assay [12], 1.64%. Also, the inhibition came to 8.94% in [13]; 1.65% in assay [14]; 7.83% in assay [15]; 1.16% in assay [16]; 6.18% in assay [17]; 2.26% in assay [18]. Further, the inhibition in assay [19] is 7.02%; in assay [20], 0.33%.
`CCn1c(-c2nonc2N)nc2ccncc21`: the inhibition was 3.25% in assay [1]; 0.84% in assay [2]; 2.17% in [3]; 0.57% in assay [4]; 3.36% in assay [5]; 2.12% in assay [6]. Further, the inhibition in assay [7] is 8.39%; in assay [8], 0.91%; in assay [9], -1.6%; in assay [10], 1.94%; in [11], 1.28%; in assay [12], 0.14%. Further, the inhibition in assay [13] was 0.99%; in [14], 0.57%; in assay [15] it was 0.69%; in assay [16], 0.32%; in assay [17] it was 0.16%; in [18], -0.05%. In addition, the figures for the inhibition in [19] and in [20] were 1.68% and 1.33%, respectively.
On to `COc1ccc(-c2ccncc2)cc1C(N)=O`, for which the inhibition in [1] was 5.71%; in [2], 5.67%; in assay [3], 11.1%; in assay [4], 4.34%; in assay [5], 13.7%; in assay [6], 2.97%. Moreover, the inhibition in assay [7] worked out at 17%; in [8], 2.9%; in assay [9] it was 3.27%; in assay [10] it was 2.65%; in assay [11], 4.76%; in assay [12], 3.14%. The inhibition in assay [13] worked out at 6.03%; in assay [14], 2.42%; in [15], 4.51%; in [16] it was 1.67%; in assay [17] it was 4.1%; in assay [18], 3.52%. The inhibition in [19] is 5.01%; in [20] it was 2.25%.
